The list is not random: actives were taken first. Their share in the collection is about 6%.
D3 ag: agonists of human D3 dopamine receptor; D3R DiscoveRx beta-arrestin cells, luminescence, 90 min; P35462; 410,000 compounds, 0.58% hits; max activation, %; in the data active = max activation above about 30%
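Agonist-mode cell screen: cells plated at 1500/well and incubated overnight at 37 °C, then exposed to library compounds for 90 min at 37 °C. Detection reagent was added for 30–60 min at room temperature, and luminescence was read.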
D1 ag: agonists of human D1 dopamine receptor; AID 504660; activation, % at 2 µM; HEK293 T-REx D1 cells, calcium flux, agonist mode; P21728; 360,000 compounds, 1% hits; in the data active = activation above about 30%
Target sequence (P21728 whole entry, looked up): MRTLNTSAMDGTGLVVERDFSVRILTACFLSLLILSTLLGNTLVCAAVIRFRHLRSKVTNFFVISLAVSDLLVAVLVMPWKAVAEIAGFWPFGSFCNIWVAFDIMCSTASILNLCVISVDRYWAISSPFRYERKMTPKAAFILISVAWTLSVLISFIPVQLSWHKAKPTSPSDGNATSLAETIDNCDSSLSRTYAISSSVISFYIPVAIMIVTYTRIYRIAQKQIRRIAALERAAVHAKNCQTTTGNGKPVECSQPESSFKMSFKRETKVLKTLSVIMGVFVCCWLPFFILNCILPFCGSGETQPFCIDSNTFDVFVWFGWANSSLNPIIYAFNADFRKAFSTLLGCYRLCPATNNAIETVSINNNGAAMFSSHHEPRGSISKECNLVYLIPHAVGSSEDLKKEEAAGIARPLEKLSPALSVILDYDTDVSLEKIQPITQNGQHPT
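Agonism was scored from calcium flux recorded over 180 s (1 read/s) after pintool compound addition, following a 10-cycle baseline. Cells were inducible force-coupled HEK293 TREx D1, plated overnight at 30 C and loaded with no-wash calcium dye.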
D1 potentiator: human D1 dopamine receptor positive modulation. HEK293 TREx D1 cells, calcium flux, dopamine EC20 potentiation. potentiation, % at 10 µM. 360,000 compounds, 0.036% hits. AID 504651; in the data active = potentiation above about 30%
DRD3 antagonist: blocks the human D3 dopamine receptor | P35462 | D3R cells, DiscoveRx beta-arrestin luminescence, antagonist mode; active compounds read low | max response, negative = inhibition, % | 360,000 compounds, 2.5% hits; in the data active = max response below about -50%
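Cells expressing the human receptor were seeded at 1500 cells/well, incubated overnight at 37 degrees C in 5% CO2, then exposed to library compounds with dopamine controls for 90 minutes at 37 degrees C before luminescent detection.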
D1 antag: human D1 dopamine receptor antagonism; P21728; HEK293 TREx D1 cells, calcium flux, dopamine EC80; active compounds read low; activity change, negative = inhibition, % at 10 µM; 360,000 compounds, 3.2% hits; in the data active = activity change below about -30%
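Inducible Hek293 Trex D1 cells (tetracycline, overnight, 30 C). Calcium dye 30–90 min RT. Antagonist mode: EC80 dopamine added after 180 s compound read.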
Of the large screens only hits and unclear results are named; the others gave an inactive call.

Cc1ccc(C)n1-c1nnc(N2CCC(C(=O)Nc3ccccc3Br)CC2)s1	none (no result: DRD3 antagonist)
CCOC(=O)c1cc(CC)sc1NC(=O)CN1CCN(C(=O)c2ccco2)CC1	D1 ag 109
CC(=O)c1cccc(NC(=O)COc2nsnc2N2CCOCC2)c1	DRD3 antagonist inconclusive, D1 antag -35
CNC(=S)N(Cc1ccc(OC)cc1)C1CC(=O)N(c2ccc(OC)cc2)C1=O (configuration not stated)	DRD3 antagonist inconclusive, D1 antag -36.3
CC(C)(C)c1cc(C(=O)N/N=C/c2cc3c(cc2Br)OCO3)n[nH]1	DRD3 antagonist -88
COc1cc(N)c(Cc2nccc3cc(OC)c(OC)cc23)cc1OC	none
O=C(/C=C/c1cccc([N+](=O)[O-])c1)NC(=S)Nc1ccc(CN2CCOCC2)cc1	DRD3 antagonist -58.4
COc1cc2c(cc1OC)CN(C(=O)CSc1ccc(F)cc1)CC2	D1 antag -87
COc1ccc(OCC(CO)N2CCN(c3ccccc3)CC2)cc1 (configuration not stated)	D3 ag 37, DRD3 antagonist inconclusive (no result: D1 ag, D1 potentiator, D1 antag)
Cc1cc(NC(=O)CSc2nc3ccccc3n2CC(=O)N2CCC(C)CC2)no1	none
COc1ccc(CC(=O)NCc2ccc3c(c2)CCN3C(=O)c2ccc(C)cc2)cc1OC	none (no result: DRD3 antagonist)
Clc1ccc2[nH]c3c(N4CCC5(CC4)OCCO5)ncnc3c2c1	D1 antag -35.0
Cc1oc(-c2cccc(Cl)c2)nc1CN1CCC(C(=O)N2CCN(c3ccccn3)CC2)CC1	DRD3 antagonist -51 (no result: D1 ag, D1 potentiator, D1 antag)
CCOC(=O)C1CCCN(C(=O)c2cc(-c3ccc(F)cc3)nc3ccccc23)C1 (configuration not stated)	none
O=C(NCc1ccc(Cl)cc1)c1cnc2sc(N3CCOCC3)nn2c1=O	none (no result: DRD3 antagonist)
COc1ccc(NC(=O)Cn2c(NCC(C)O)nc3ccccc32)cc1Cl (configuration not stated)	D1 antag -70.4
C[C@@H](NC(=O)Cn1ccc(NC(=O)OCc2ccccc2)nc1=O)c1cccc2ccccc12	D1 antag -33
Cc1cccc(N2C(=O)CSC23C(=O)N(CC(=O)NCc2ccccc2Cl)c2ccccc23)c1 (configuration not stated)	none (no result: DRD3 antagonist)
CCN1CCN(C(=O)c2cnn(-c3ccc(F)cc3F)c2C2CCN(C(=O)OC(C)(C)C)CC2)CC1	none (no result: DRD3 antagonist)
O=C(OCn1ncc(Br)c(Br)c1=O)c1ccccc1Cl	DRD3 antagonist -88.4
Cc1noc(C)c1S(=O)(=O)N1CCN(c2ccccc2)CC1	D1 antag -63 (no result: D1 potentiator)
COc1ccc(OC)c(-n2nnc(-c3nc(-c4ccc5c(c4)OCO5)no3)c2C)c1	none (no result: DRD3 antagonist)
CC(=O)Nc1c(C)ccc2nsnc12	DRD3 antagonist -77.1
CCCCn1cnc2c(c(-c3ccccc3)c(-c3ccccc3)n2Cc2ccco2)c1=N	D1 ag 47
Cc1noc(C)c1C(=O)Nc1nc(-c2ccccc2Cl)cs1	none
O=C(CSc1nncn2c1cc1sccc12)Nc1ccc(Br)cc1F	none (no result: DRD3 antagonist)
CCn1c(C)c(C)c2cc(C(=O)NCc3ccc(F)cc3)ccc21	D1 ag 34 (no result: DRD3 antagonist)
COc1cccc(N2CCN(C(=O)Cn3ncc4c3-c3ccccc3OC4)CC2)c1	none (no result: DRD3 antagonist)
COc1ccc(C(CNC(=O)COc2ccc(Cl)cc2C)N2CCCCC2)cc1 (configuration not stated)	none
O=C(NCc1nc2ccccc2[nH]1)c1c(F)cccc1F	none (no result: DRD3 antagonist)
CCCCC[C@H](O)/C=C/[C@H]1CCC(=O)[C@@H]1CCCCCCC(=O)N1CCCCC1CO (some centres not stated)	D3 ag 30
CC(=O)N1CCN(c2ccc(NC(=O)COc3ccc(Cl)cc3Cl)cc2)CC1	none
COc1ccc(C(=O)NNC(=O)c2ccc3ccccc3c2O)cc1	none
CC(C)c1ccc(Nc2ncnc3onc(-c4ccc(F)cc4)c23)cc1	none (no result: DRD3 antagonist)
Cn1c(=O)oc2cc(S(=O)(=O)N3CCCC(C(=O)N4CCN(c5cccc(Cl)c5)CC4)C3)ccc21 (configuration not stated)	D1 antag -31.7 (no result: DRD3 antagonist)
Cc1ccccc1-c1noc(-c2ccc(O)cc2)n1	D1 ag 67.8, D1 antag -41.5
Cn1c(=O)[nH]c(=O)c2c1nc(N1CCNCC1)n2Cc1cccc2ccccc12	DRD3 antagonist -80
